Hits are enriched below; roughly 10% of the tested compounds scored in any of these assays.
HP1b chromo inh = HP1-beta chromodomain-methylated histone interaction inhibition. AlphaScreen HP1-beta / biotin-H3K9me3 peptide binding. actives 0.56% (n = 390,000). AID 540317. P83916. Potency, µM (top dose mostly 114 µM), hits mostly inhibitors; further: nearly all actives have a fitted effect of over 70% in size
Target sequence (P83916 whole entry, looked up): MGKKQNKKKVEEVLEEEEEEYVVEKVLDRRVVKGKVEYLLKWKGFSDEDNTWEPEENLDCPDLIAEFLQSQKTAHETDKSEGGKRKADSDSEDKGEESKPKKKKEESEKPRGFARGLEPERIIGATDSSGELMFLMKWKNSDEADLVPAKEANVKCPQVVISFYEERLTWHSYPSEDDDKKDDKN
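AlphaScreen: HP1-beta (50 nM) preformed 30 min with biotin-H3(1-18)K9me3 peptide (50 nM) in PBS pH 7.4, 0.01% Tween-20. Compound added for 30 min at RT, then streptavidin donor/nickel chelate acceptor beads (10 ug/mL) for 30 min.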
BAZ2B block = blocks human BAZ2B. Q9UIF8. AlphaScreen BAZ2B-H3K14Ac peptide displacement. Potency, µM (top dose mostly 114 µM), hits mostly inhibitors. actives 4.4% (n = 360,000); further: nearly all actives have a fitted effect of over 60% in size
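AlphaScreen displacement of biotin-H3(5-23)K14Ac peptide (50 nM final) from BAZ2B (50 nM final) in PBS pH 7.4, 0.01% Tween-20; complex preformed 30 min RT, then compounds (top 110 uM) 30 min RT, beads 20 min dark.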
JMJD2A Tudor inh = blocks the human JMJD2A Tudor domain; Potency, µM (doses to about 114 µM), usual class: inhibitors; AlphaScreen JMJD2A-Tudor / H3K4me3 peptide binding; actives 4.4% (n = 390,000); O75164; further: nearly all actives have a fitted effect of over 50% in size
Six1-Eya2 blk = Six1/Eya2 interaction inhibition; activity change, % (concentration not given with the values); actives 0.56% (n = 360,000); Q15475+O00167; AlphaScreen GST-Six1/His-Eya2 binding, biochemical; hits give low values; AID 651725; in the data active means activity change below about -65%; inconclusive means mostly about -30% to -63%
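Compounds are tested against tagged Six1 and Eya2 proteins bridged by glutathione donor and nickel acceptor beads; after a one-hour incubation at 37 °C without light, AlphaScreen emission is recorded.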
CtBP-E1A inh = inhibitors of CtBP/E1A interaction | AlphaScreen GST-E1A/His-CtBP binding, 1536-well; hits give low values | activity change, % (test concentration not listed) | actives 0.49% (n = 340,000) | AID 651724; in the data active means activity change below about -65%; inconclusive means mostly about -30% to -63%
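Homogeneous bead-based format: GST-tagged E1A captured on glutathione donor beads, His-tagged CtBP on nickel acceptor beads; compounds precede bead addition by 2 h at 37 °C.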
G9a block = inhibitors of human histone lysine methyltransferase G9a; AID 504332; Potency, µM (top dose mostly 102 µM), most hits filed as inhibitors; G9a H3K9 monomethylation, AlphaScreen, 2 h; Q96KQ7; actives 8.8% (n = 350,000); further: nearly all actives have a fitted effect of over 75% in size
Target sequence (Q96KQ7 913-1193 limits assumed): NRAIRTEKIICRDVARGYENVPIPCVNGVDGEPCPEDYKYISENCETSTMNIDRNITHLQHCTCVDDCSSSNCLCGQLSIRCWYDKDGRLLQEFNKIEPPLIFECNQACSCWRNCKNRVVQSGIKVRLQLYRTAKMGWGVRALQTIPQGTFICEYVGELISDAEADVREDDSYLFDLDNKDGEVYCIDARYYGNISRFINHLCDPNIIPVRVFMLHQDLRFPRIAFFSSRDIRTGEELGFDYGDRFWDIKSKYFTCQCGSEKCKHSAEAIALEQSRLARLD
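AlphaScreen detection with an anti-monomethyl H3K9 antibody quantified product after a 2 h room-temperature reaction containing 500 nM biotinylated H3K9 peptide, 20 µM SAM and 20 nM enzyme, which had been preincubated 15 min with compound.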
Of the large screens only hits and unclear results are named; the others gave an inactive call; ! = not active in a repeat. Unless noted, the call rests on the fitted dose curve; in most records, active means well fitted inhibition curve with a large enough effect; inconclusive means small, poorly fitted or top-dose-only effect; inactive means no such curve, though single readings can be large or run the other way.

COc1ccccc1CNC(=O)c1cnc2c(-c3ccccc3)c(C)nn2c1C	none (no result: Six1-Eya2 blk, CtBP-E1A inh)
Cc1ccc(N2C(=O)/C(=C/c3ccco3)SC2=S)cc1	BAZ2B block inconclusive, JMJD2A Tudor inh inconclusive
Cc1cccc(NC(=S)NNC(=O)c2cccc([N+](=O)[O-])c2)c1	BAZ2B block inconclusive, G9a block 20µM
C=CCn1c(CNS(=O)(=O)c2ccc(F)cc2)n[nH]c1=S	JMJD2A Tudor inh 12.6µM
COC(=O)c1ccccc1NC(=S)N(Cc1ccc2c(c1)OCO2)Cc1cc2ccc(OC)cc2[nH]c1=O	BAZ2B block inconclusive, G9a block 0.282µM
CC1(C)CC(=O)C(C(C2=C(O)CC(C)(C)CC2=O)c2ccc([N+](=O)[O-])cc2)C(=O)C1 (stereo not given)	G9a block 31.6µM
COc1ccc(C2N(Cc3ccccc3)CC(=O)N2/N=C(\C)c2ccccc2)cc1 (stereo not given)	none
CCn1c(CSc2nnc(-c3cccnc3)n2-c2ccccc2C)nc2cc(C(=O)O)ccc21	BAZ2B block inconclusive, G9a block 13µM (no result: HP1b chromo inh, JMJD2A Tudor inh, Six1-Eya2 blk, CtBP-E1A inh)
Cc1cc(Br)cc(C=Nc2ccc(N3CCOCC3)cc2)c1O	none (no result: BAZ2B block, G9a block)
CNC(=O)CSc1nnc(NC(=O)C2CC(=O)N(c3ccccc3OC)C2)s1 (stereo not given)	G9a block 10µM
COC(=O)c1ccc(NC(=O)c2cc3sccc3n2C)cc1	BAZ2B block inconclusive, G9a block 71µM
O=C(O)c1ccc(Nc2nc(-c3cccnc3)nc3ccccc23)cc1	G9a block 56µM (no result: HP1b chromo inh, JMJD2A Tudor inh, Six1-Eya2 blk, CtBP-E1A inh)
COc1cc(OC)cc(C(=O)Nn2cc(C(=O)Nc3ccc(F)cc3F)c3ccccc3c2=O)c1	Six1-Eya2 blk inconclusive
O=S(=O)(c1ccc(F)cc1)N1CCN(c2nc(-c3cccc(Br)c3)nc3ccccc23)CC1	none (no result: BAZ2B block, Six1-Eya2 blk, CtBP-E1A inh, G9a block)
O=[N+]([O-])c1ccc(C2Oc3ccccc3C3CC(c4ccccc4)=NN32)s1 (stereo not given)	BAZ2B block inconclusive, G9a block 10µM (no result: HP1b chromo inh, JMJD2A Tudor inh, Six1-Eya2 blk, CtBP-E1A inh)
CC(=O)O[C@@]12CO[C@@H]1C[C@H](O)[C@@]1(C)C(=O)[C@H](O)C3=C(C)[C@@H](OC(=O)C(O)[C@@H](NC(=O)OC(C)(C)C)c4ccccc4)C[C@@](O)([C@@H](OC(=O)c4ccccc4)[C@H]21)C3(C)C (stereo not given in full)	none (no result: HP1b chromo inh, BAZ2B block, JMJD2A Tudor inh, Six1-Eya2 blk, CtBP-E1A inh)
COCC(C)n1c(-c2ccc3c(c2)NC(=O)CO3)csc1=Nc1ccc(OC(F)F)cc1 (stereo not given)	HP1b chromo inh inconclusive, BAZ2B block 12.6µM, JMJD2A Tudor inh inconclusive, Six1-Eya2 blk inconclusive, CtBP-E1A inh inconclusive
Cc1ccc(OCC(=O)NNC(=O)c2cc(C)[nH]n2)cc1	JMJD2A Tudor inh inconclusive
CC(C)(Cc1cccc(CC(C)(C)C(=O)O)c1)C(=O)O	none
CN(N=Nc1ccccc1C(=O)O)C1CCCCC1	none (no result: HP1b chromo inh, BAZ2B block, JMJD2A Tudor inh, G9a block)
CN(Cc1cnn(C)c1)C(=O)CC1C(=O)NCCN1Cc1cccc(Oc2ccccc2)c1 (stereo not given)	G9a block 25.1µM
CCN(CC)C(=O)C1=C(C)N(CCCOC)C(=O)C(CC(=O)NCCc2ccccn2)C1 (stereo not given)	none (no result: HP1b chromo inh, BAZ2B block, JMJD2A Tudor inh, G9a block)
CCOC(=O)Cc1c(C)nc(Cc2ccc(OC(C)C)cc2)[nH]c1=O	none
Cc1ccc(CN2CCN(/N=C/C(Br)=C\c3ccccc3)CC2)cc1	BAZ2B block 32µM, JMJD2A Tudor inh inconclusive (no result: G9a block)
O=C(Nc1ccc(N2CCCC2)c(Cl)c1)c1cccc(-c2cc3ccccc3oc2=O)c1	G9a block 44.7µM
COc1ccc(Nc2nc(N)nc(CN3CCOCC3)n2)cc1	BAZ2B block 79µM, JMJD2A Tudor inh 50µM
Cc1ccccc1C(=O)N1CCC(N2CCN(Cc3ccc(F)cc3)C(=O)C2=O)CC1	none (no result: Six1-Eya2 blk, CtBP-E1A inh)
COc1ccc(CC(=O)N2CCN(c3ccccc3)CC2)cc1OC	none (no result: G9a block)
COc1ccccc1NC(=O)CN1CCCCCC1	none
Cc1ccc(CN2CCN(Cc3ccc4cc(F)ccc4n3)CC2CCO)o1 (stereo not given)	G9a block 56µM
COc1ccc(CC2(C)OC(c3ccc(C)c([N+](=O)[O-])c3)=NN2C(C)=O)cc1 (stereo not given)	HP1b chromo inh 71µM, JMJD2A Tudor inh 79µM, G9a block inconclusive
Cc1ccc2oc3c(c(=O)c2c1)C(c1cccc(Br)c1)N(Cc1ccco1)C3=O (stereo not given)	none
CC(C)(C)c1ccc(S(=O)(=O)NCC(=O)N2CCN(Cc3ccccc3)CC2)cc1	none
COc1ccc(S(=O)(=O)N(C)c2ccc(C(=O)N3CCC(C(N)=O)CC3)cc2)cc1OC	none
O=C(CC1N=C2c3ccccc3N=C(SCc3ccccc3F)N2C1=O)NCCc1ccccc1 (stereo not given)	none (no result: Six1-Eya2 blk, CtBP-E1A inh)
CC(=O)N1N=C(c2ccc(C)o2)CC1c1ccc(Br)cc1 (stereo not given)	BAZ2B block inconclusive (no result: G9a block)
C#CCNC(=O)C[C@@H]1C[C@@]2(C(=O)OC)CCCCC=C2N(CCc2ccc(OC)c(OC)c2)C1=O	none (no result: HP1b chromo inh, BAZ2B block, JMJD2A Tudor inh, G9a block)
COc1cccc(CCNC(=O)c2ccc(C#N)cc2)c1	none (no result: G9a block)
O=C(O)c1cccc(Nc2nc(-c3cccnc3)nc3ccccc23)c1	BAZ2B block inconclusive, JMJD2A Tudor inh inconclusive, Six1-Eya2 blk -80, CtBP-E1A inh inconclusive, G9a block inconclusive
Cc1cccc(N(CC(=O)NCC2CCCO2)C(=O)CCC(=O)Nc2nccs2)c1 (stereo not given)	none
CC1CCCN(CCCCOc2cccc(Br)c2)C1 (stereo not given)	BAZ2B block 50.1µM, JMJD2A Tudor inh 50.1µM, G9a block inconclusive
Cc1cccc(Nc2nc(-c3ccc(O)cc3O)cs2)n1	BAZ2B block inconclusive, JMJD2A Tudor inh inconclusive, G9a block 50.1µM
O=C(Nc1ccccc1Cl)c1cccc(NS(=O)(=O)c2ccccc2)c1	none (no result: HP1b chromo inh, JMJD2A Tudor inh, Six1-Eya2 blk, CtBP-E1A inh)
COc1cc(/C=C/C(=O)OCC(=O)N2CCN(C(=O)c3ccco3)CC2)ccc1O	none
C=CCN=C1N[C@@H](c2ccccc2)C(C(=O)OC)=C(C)N1CC	G9a block 40µM!
N#CCCNC(=O)CCN1CCCCC1	G9a block 56µM
COc1cc(CN2CCN(Cc3cccc(OC)c3OC)CC2)cc(OC)c1	HP1b chromo inh 35µM, BAZ2B block 18µM, JMJD2A Tudor inh 4µM, G9a block 45µM
Cc1cccc(CN2CCCC(C(=O)c3ccc4c5c(cccc35)CC4)C2)n1 (stereo not given)	BAZ2B block inconclusive, JMJD2A Tudor inh inconclusive, G9a block inconclusive
COc1ccc(-c2nn(-c3ccccc3)cc2C2CC(c3cccs3)=NN2C(=O)CCCC(=O)O)cc1 (stereo not given)	BAZ2B block 79µM, G9a block inconclusive
COc1ccc(N2CCN(S(=O)(=O)c3ccc(OC)c(C(=O)N4CCCC4)c3)CC2)cc1	G9a block 79µM
OCCNc1ncnc2c1c(-c1ccccc1)c(-c1ccccc1)n2Cc1ccco1	BAZ2B block 50.1µM, JMJD2A Tudor inh 56.2µM, G9a block 17.8µM
COc1cc(CNc2ccc(N3CCOCC3)cc2)cc(Br)c1OC	HP1b chromo inh inconclusive, BAZ2B block 39.8µM, JMJD2A Tudor inh 39.8µM, Six1-Eya2 blk inconclusive, G9a block 17.8µM (no result: CtBP-E1A inh)
Cc1ccc(OCCn2cnc3c2c(=O)n(C)c(=O)n3C)cc1	G9a block 44.7µM
O=S(=O)(Cc1ccc(Cl)cc1)N1CCN(Cc2ccccc2)CC1	G9a block inconclusive
Cc1ccc(S(=O)(=O)Nc2cc3c(C(=O)OCc4ccccc4)c(C)oc3c3ccccc23)cc1	none (no result: Six1-Eya2 blk, CtBP-E1A inh)
CCCCOc1ccc(NC(=O)CSc2cccc3cccnc23)cc1	Six1-Eya2 blk inconclusive, CtBP-E1A inh -88
Cc1ccc2oc(=O)c3cnn(CC(=O)N4CCCc5ccccc54)c3c2c1	none

Screens (PubChem BioAssay)
